Assay outcomes: PubChem BioAssay, National Center for Advancing Translational Sciences (NCATS)
An excerpt weighted towards active compounds, which were near 12% of everything screened.
SARS PLpro yeast-1: blocks SARS-CoV papain-like protease in a yeast assay; Potency, µM (highest dose often 32.9 µM), hits mostly activators; S. cerevisiae expressing SARS-CoV PLpro, growth rescue; actives 0.19% (n = 330,000); calls by dose curve; further: nearly all actives have a fitted effect of over 55% in size
AMA1 RON2 block: inhibitors of Plasmodium falciparum AMA1-RON2 interaction; AlphaScreen AMA1-biotinylated RON2 peptide binding; Potency, µM (titrated, usually from 58.2 µM), most hits filed as inhibitors; actives 0.2% (n = 360,000); further: nearly all actives have a fitted effect of over 45% in size
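AMA1 (3D7) with his tag at 25 nM final met compounds first, then biotinylated RON2 peptide at 25 nM; detection used donor plus acceptor beads, 10 µg/mL apiece, read by AlphaScreen after 30 min at room temperature.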
Pf growth 48h: P. falciparum growth inhibition at 48 hours (one generation); P. falciparum luciferase growth in erythrocytes, 48 h; Potency, µM (highest dose often 28.7 µM), most hits filed as inhibitors; actives 5.9% (n = 310,000); AID 504832
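In quantitative HTS format, infected erythrocytes bearing luciferase-reporter parasites were treated for a single generation at 37 C. Luminescence after adding detection reagent served as the growth measure.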
Pf growth 96h: P. falciparum growth inhibition at 96 hour, primary screen for plastid delayed-death inhibitors; P. falciparum luciferase reporter growth, 96 h; Potency, µM (top dose mostly 28.7 µM), hits mostly inhibitors; actives 6.9% (n = 320,000)
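P. falciparum expressing integrated firefly luciferase grown in erythrocytes (2% hematocrit, 0.05% parasitemia final) with compounds for 96 hours at 37 C, 5% CO2. Growth inhibition read as loss of luminescence after adding luciferase detection reagent.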
HCV inhibitor: inhibitors of hepatitis C virus infection; Huh7.5.1 HCVcc-Cre infection, luciferase reporter, 44 h; Potency, µM (titrated, usually from 41.8 µM), hits mostly inhibitors; actives 3.4% (n = 340,000); AID 651820
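1,000 cells/well; 4 h culture; + compound; + HCVcc-Cre (~0.5 moi); 44 h; luciferase substrate, RT 15 min; read 15 sec.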
NS1 function inh: blocks influenza NS1 protein function; Potency, µM (highest dose often 46.1 µM); actives 0.4% (n = 270,000); calls by dose curve; further: actives are rising curves; nearly all actives have a fitted effect of over 50% in size
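Recovery from NS1-induced slow growth read by OD600 in budding yeast switched to galactose assay medium (pH 6.0, -URA) at 1:100 dilution. Compound 23 nl per well; the matching strain lacking NS1 serves as control.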
SARS PLpro yeast-2: Validates SARS-CoV PLpro inhibitor hits in yeast; yeast expressing SARS-CoV PLpro, growth phenotype rescue; shares compounds with SARS PLpro yeast-1; actives 19% (n = 1,000); calls only; AID 652038; call rule not given here
Hits are given with their value; . = inactive; ? = inconclusive; / = not tested or not shown; + = active, no number; [ ] = remark or other dose. Unless noted, the call rests on the fitted dose curve; in most records, active means well fitted curve in the direction sought with a large enough effect; inconclusive means small, poorly fitted or top-dose-only effect, or another doubt; inactive means no such curve, though single readings can be large; an effect the other way counts as inactive or inconclusive.

SMILES	SARS PLpro yeast-1	AMA1 RON2 block	Pf growth 48h	Pf growth 96h	HCV inhibitor	NS1 function inh	SARS PLpro yeast-2
CC(C)C1Oc2ccccc2N(CC(=O)N(Cc2ccccn2)CC2CCCO2)C1=O (stereo unspecified)	1.8µM	.	.	.	.	.	.
CCOc1ccccc1CNC(=O)CCNC(=O)Cn1ccc2ccccc2c1=O	?	.	.	.	.	.	.
CC1SC2(NC1=O)C1CC3CC(C1)CC2C3 (stereo unspecified)	.	.	.	?	.	/	/
CCOC(=O)[C@]12CCCC=C1N(CCC1=CCCCC1)C(=O)[C@H](CC(=O)NCC1CCCCC1)C2	/	.	/	/	/	/	/
COc1ccc(/C=N/NC(=O)CN(CCc2ccccc2)S(=O)(=O)c2ccc(NC(C)=O)cc2)cc1OC	3.5µM	.	?	9.3µM	.	.	.
O=C(OCc1ccccc1)N1CCC2CC1c1cc(NCCc3ccccc3)ccc12 (stereo unspecified)	/	?	/	/	.[8.37 µM]	/	/
CCCCOC(=O)C[N+](C)(C)CCOC1CC2CCC1(C)C2(C)C (stereo unspecified)	/	.	1.5µM	?	.	.	.
Cc1nn(C)cc1/C=N/NC(=S)Nc1ccc(Cl)cc1Cl	?	.	.	.	.	.	+
CC(C)CC(=O)Nc1ccc(C(=O)Cn2nc(C(=O)O)c3ccccc3c2=O)cc1	13µM	.	/	.	.	.	.
Cc1ccc(C(=O)N2CCN(c3ccccc3F)CC2)cc1S(=O)(=O)N1CCOCC1	.	.	.	.	.	/	/
O=C(NCCc1ccccc1)C1CCC(CNS(=O)(=O)c2cccs2)CC1 (stereo unspecified)	.	.	.	?	.	/	/
O=C(Cc1cccc(NC(=O)C2CCCN(C(=O)C3CC3)C2)c1)Nc1cccc(C(=O)N2CCCCC2)c1 (stereo unspecified)	/	.	/	/	?	/	/
Cc1ccc2c(cnn2C(=O)CCC(=O)NC2CCCCC2)c1	.	.	.	?	.	.	/
COCCN(CCOC)C(=O)c1ccc(NS(=O)(=O)c2ccc3[nH]c(=O)[nH]c3c2)cc1	.	.	.	.	.	.	/
O=C(Oc1c(Cl)cc(Cl)c2cccnc12)c1cccs1	/	.	?	.	?	.	?
CCNC(=S)N/N=C/c1cccs1	?	.	/	4.7µM	.	.	+
Cc1cc(C(=O)NNC(=O)c2ccc(S(=O)(=O)N(C)C)cc2)c(C)o1	2.5µM	.[11.6 µM]	.	.	.	.	.
Nc1cc(=O)nc(SCC(=O)NC2CCCCC2)n1-c1ccccc1	.	.	.	.	.	.	/
CC(C)(C)n1ncc(Oc2ccccc2[N+](=O)[O-])c(Cl)c1=O	?	.	.	.	?	.	.
CCCCOc1ccc(/C=C/C2=CC(C)(C)NC(=S)N2)cc1OCC	.	.	?	.	?	/	/
Cc1nc(NCCCn2ccnc2)c2ccccc2n1	.	.	/	.	.	.	/
O=C(NC1CCCCC1)c1cc(C2CC2)nn1-c1ccccc1	.	.	?	.	.	/	/
Cc1cccc(C2=NN(c3ccc(Br)cc3)[C@@H](C(=O)N3CCOC3=O)[C@@H]2c2ccccc2)c1	3.5µM	.	/	/	.	/	.
CCn1c(O)c(/C=N/NC(=O)c2ccncc2)c(=O)n(CC)c1=S	?	.	.	.	.	.	.
O=C(CNC(=O)c1cccc(Br)c1)N/N=C/c1cc(Br)cc(Br)c1O	3.5µM	.	.	.	?	/	+
SMILES	SARS PLpro yeast-1	AMA1 RON2 block	Pf growth 48h	Pf growth 96h	HCV inhibitor	NS1 function inh	SARS PLpro yeast-2
CC[n+]1oc(-c2ccccc2)cc1C	.	.	?	.	.	/	/
CC1CC1C(=O)N(C)CC(=O)Nc1ccc(Cl)c(C(F)(F)F)c1 (stereo unspecified)	?	.	.	?	.	/	.
COc1cccc(CNC(=O)c2ccc(C)c(S(=O)(=O)N3CCOCC3)c2)c1	.	.	?	?	?	/	/
c1ccc2c(c1)CC1(CCCCC1)n1nnnc1-2	14µM	?	.	.	.	.	.
O=C(Nc1cc(-c2ccccc2)nn1C1CCCCC1)c1ccc(Cl)cc1	?	.	/	/	2.5µM	/	.
CCCCN(CCCC)S(=O)(=O)c1ccc(NS(=O)(=O)c2ccc(NC(C)=O)cc2)cc1	.	.	.	/	.	.	/
CC1CC(C)CN(CCCNC(=O)C2CCCN(S(=O)(=O)N3CC(C)CC(C)C3)C2)C1 (stereo unspecified)	.	.	.	.	.	.	/
COCCNC(=S)N1CCN(S(=O)(=O)c2ccc(Cl)s2)CC1	/	.	?	?	.	.	.
CCOC(=O)c1c(-c2ccc(OC)cc2)csc1/N=C/C1=C(O)CCCC1=O	?	.	.	?	?	.	.
O=C(COC(=O)c1ccccc1C(=O)c1ccc(Cl)c([N+](=O)[O-])c1)NC1CCCCCC1	3.5µM	.	/	.	13µM	?	+
CN(c1ccc(-c2csc(NC(=O)CCCc3nc4ccccc4c(=O)[nH]3)n2)cc1)S(C)(=O)=O	/	.	/	/	/	/	/
COc1cc(/C=N/NC(=O)CSc2nc3ccccc3n2C)cc(OC)c1OC	.	.	.	?	.	.	/
CCCCN1C[C@H](c2ccccc2)[C@@H](CC(=O)NC)C1=O	/	.	/	/	/	/	/
Cc1ccc(-c2noc(COc3ccc4c(c3)OCO4)n2)cc1	13µM	.	.	.	.	.	.
Cc1ccc(S(=O)(=O)N2CCC(C(=O)OC(C)C(=O)NC3CCCCC3C)CC2)cc1C (stereo unspecified)	?	.	?	?	.	/	?
CN(c1ccccc1)S(=O)(=O)c1cccc(NC(=O)c2ccc(=O)[nH]c2)c1	.	.	?	?	.	/	/
COCCCNC(=O)c1ccc(Cn2c(=O)c3ccccc3n(Cc3ccccc3C)c2=O)cc1	.	.	/	.	?	.	/
O=C(NCc1cccc(C(F)(F)F)c1)N1CCN(C(=O)c2ccccc2)CC1	.	.[11.6 µM]	/	/	.	/	/
COc1ccc(-c2cc3c(=O)n(CC(=O)N4CCN(C)CC4)ncn3n2)cc1	.	.	.	.	.	.	/
Cc1ccc(C)c(N2CC(=O)N(c3cc(C)ccc3C)CC2=O)c1	?	.	.	/	.	.	.
N#Cc1nc(-c2ccc(F)cc2)oc1N1CCCC1	?	.	.	0.29µM	.	.	.
O=c1c2ccccc2ncn1CCCSc1ccccc1	?	.	.	?	.	.	.
Cc1nc(N/N=C\c2ccc3c(c2)OCO3)sc1C	7.1µM	.	.	.	.	.	+
O=C(c1ccoc1)N1CCC2(CC1)Oc1ccc(Cl)cc1C(=O)C21CC(c2cccnc2)=NO1 (stereo unspecified)	.	.	?	?	.	.	/
O=c1onc2cnc3ccccc3n12	/	/	/	/	/	.	/
COc1ccc(N2CCN(C3CCCN(C(=O)C4=C(C)OCCO4)C3)CC2)cc1 (stereo unspecified)	?	.	.	.	.	.	.
O=C(O)c1ccc(N=NN2CCCCCC2)cc1	13µM	.	.	.	.	.	.
Cc1nn(-c2ccccc2)c(C)c1-c1nnc(C(F)(F)F)o1	.	.	.	.	.	.	/
